Source: PubChem
PNC inhibitor – blocks assembly of the perinucleolar compartment. PC3M PTB-GFP, PNC prevalence imaging, 16 h; hits give low values. activity change (PNC), negative = inhibition, % at 10 µM. 140,000 compounds, 3.1% hits;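 active = readout at or below -70, meaning at least 70% loss of cells showing the perinucleolar compartment, a nuclear body marking cancer cells; inconclusive = readout between -30 and a set limit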;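 note: plate controls were DMSO wells for no effect and camptothecin positive control wells for full effect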
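PC3M cells stably expressing PTB-GFP, 750–1000 cells/well, treated 16 h at 37 °C with compound (23 nl of library stock), in duplicate. After paraformaldehyde fixation and Hoechst stain, imaged at 20x; PNC prevalence scored by image analysis.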
NPSR antagonist – blocks cAMP signaling of the human neuropeptide S receptor; 220,000 compounds, 1% hits; Potency, µM (top dose mostly 38.3 µM), inactives show at the top dose activity change, negative = inhibition, most hits filed as inhibitors; Q6W5P4; AID 1461; CHO-NPSR cells, cAMP TR-FRET, antagonist mode; note: potency is the fitted concentration of half-maximal effect; nearly all actives have a fitted effect of over 50% in size
HPGD inh – blocks human HPGD enzyme activity. P15428. purified HPGD, NADH fluorescence kinetic, PGE2 substrate. Potency, µM, for the others: at the highest dose activity change, negative = inhibition, actives largely listed as inhibitors. 150,000 compounds, 4.3% hits; active = well fitted inhibition curve with a large enough effect, not every such curve was filed as active; inconclusive = small, poorly fitted or top-dose-only effect, or another doubt; inactive = no such curve, though single readings can be large or run the other way; note: potency is the fitted concentration of half-maximal effect
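NADH formation kinetics: reaction with 30 uM PGE2 and 1 mM NAD+ (final), 20 nM enzyme, Tris-HCl pH 8 with Tween 20, after 15 min compound preincubation at room temperature. Fluorescence change, last versus first of five reads.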
IMPase Li inh – cell-permeable IMPase inhibitors with lithium potentiation. CHO-M1 cells, IP1 TR-FRET (IP-One), carbachol + lithium. Potency, µM (series often up to 59.4 µM), for inactives: top-dose activity, negative = IMPase inhibition, usual class: inhibitors. 210,000 compounds, 0.35% hits. AID 1457;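 note: IP1 builds up when IMPase is blocked and the TR-FRET signal falls; potency is the fitted concentration of half-maximal effect; plate controls were basal vehicle for no effect and high inhibitor control for full effect; nearly all actives have a fitted effect of over 50% in size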
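Readout is a homogeneous TR-FRET IP1 immunoassay (Ex 320, Em 665 and 620), where raised cytosolic IP1 lowers signal. Cells were CHO-M1 treated 30 min at 37C with test compounds plus a little lithium; AC50 values came from Hill-equation fitting.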
ALDH1A1 inh – ALDH1A1 (human) enzyme inhibition. AID 1030. 220,000 compounds, 7.3% hits. Purified ALDH1A1, NADH fluorescence, propionaldehyde substrate. Potency, µM (doses to about 75.3 µM), for inactives: top-dose activity, negative = inhibition, actives largely listed as inhibitors; active = well fitted inhibition curve with a large enough effect, not every such curve was filed as active; inconclusive = small, poorly fitted or top-dose-only effect, or another doubt; inactive = no such curve, though single readings can be large or run the other way;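 note: potency is the fitted concentration of half-maximal effect; plate controls were no enzyme wells and a reference inhibitor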
Target sequence (P00352 whole entry, looked up): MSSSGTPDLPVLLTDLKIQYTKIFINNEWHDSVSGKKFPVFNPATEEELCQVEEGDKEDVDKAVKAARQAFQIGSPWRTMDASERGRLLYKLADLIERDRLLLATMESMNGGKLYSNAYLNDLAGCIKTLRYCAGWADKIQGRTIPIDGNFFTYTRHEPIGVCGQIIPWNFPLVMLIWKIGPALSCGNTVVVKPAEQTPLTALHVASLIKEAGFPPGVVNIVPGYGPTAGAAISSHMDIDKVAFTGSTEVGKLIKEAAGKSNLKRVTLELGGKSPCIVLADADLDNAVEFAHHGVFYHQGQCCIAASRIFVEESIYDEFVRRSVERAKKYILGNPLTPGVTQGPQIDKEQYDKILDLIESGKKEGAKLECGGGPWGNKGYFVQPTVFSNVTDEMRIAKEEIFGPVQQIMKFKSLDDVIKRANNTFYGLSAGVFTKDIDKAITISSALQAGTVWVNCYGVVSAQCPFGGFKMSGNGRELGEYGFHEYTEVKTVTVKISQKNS
IMPase cell inh – membrane-permeable compound that blocks inositol monophosphatase | CHO-M1 cells, IP1 accumulation, HTRF TR-FRET ratio | inhibition (IP1 accumulation), % at 46.1 µM | 120,000 tested, under 10 active; active = well fitted curve in the direction sought with a large enough effect in the signal ratio, not every such curve was filed as active; inconclusive = small, poorly fitted or top-dose-only effect, or a change in a side signal; inactive = no such curve, though single readings can be large or run the other way; the % refers to the signal ratio;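 note: cells stimulated with carbachol in lithium chloride buffer; plate controls were DMSO basal wells for no effect and reference inhibitor wells for full effect; higher means more IMPase inhibition seen as more IP1 and lower FRET ratio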
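In this qHTS, compounds (final up to 46 uM) act on CHO-M1 cells that are then activated through the M1 receptor with carbachol, in pH 7.4 buffer containing 50 mM LiCl, for 30 min. IP1 accumulation is quantified by the IP-One immunoassay.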
An asterisk follows results filed as active; u = inconclusive; x = no result shown; ! = repeats disagree; [ ] = another dose, or the depositor's remark. This is a sample that favours compounds with a hit; in the whole collection about 11% have one here. Unless noted, calls come from the whole dose curve; as a rule, active = well fitted curve in the direction sought with a large enough effect; inconclusive = small, poorly fitted or top-dose-only effect, or another doubt; inactive = no such curve, though single readings can be large; an effect the other way counts as inactive or inconclusive. Unless noted, % is set by controls: 0 for no effect and ±100 for the full control effect.

SMILES	PNC inhibitor	NPSR antagonist	HPGD inh	IMPase Li inh	ALDH1A1 inh	IMPase cell inh
O=C1NC(=Nc2ccccc2)/C(=C/c2ccco2)S1	-19.0	-23.8%	-14.1%	2.2%	u	11.0
COc1cccc(CN2CCN(C3CCN(c4cccc(C)c4C)CC3)CC2CCO)c1 (configuration not stated)	x	23.6%	x	21.3%	-2.1%	x
CCCn1c2c(c(O)c(C(=O)Nc3nccs3)c1=O)CCCC2	-11.1	-17.3%[46.1 µM]	x	x	u	6.7
COC(=O)c1ccc(-c2ccc(/C=N/N3C(=O)C4C5C=CC(C6CC56)C4C3=O)o2)cc1 (configuration not stated)	-0.7	-6.5%	14.1µM*	4.2%	384.6%	x
COc1ccc(CCNC(=O)CSc2nncn2N)cc1OC	-82.3*	-2.3%[46.1 µM]	-12.3%	16.9%[38.3 µM]	u	3.3
C/C(CC(=O)NCc1ccco1)=N\NC(=O)C(c1ccccc1)c1ccccc1	u	0.0%[46.1 µM]	-5.1%	10.9%[38.3 µM]	u	4.3
O=C(Cc1ccccc1)Nc1ccccc1C(=O)Nc1ccccc1	-120.2*	-12.8%	u	16.8%	11.4%	x
CCCCC(=O)Nc1sc2c(c1C(N)=O)CCC2	28.0	-5.3%[46.1 µM]	-1.7%	-0.3%	u	0.1
COc1c(Cl)cc(-c2noc(C)c2C(=O)NCc2ccccc2)cc1Cl	17.6	-15.2%[46.1 µM]	-13.6%	2.3%[38.3 µM]	u	9.5
O=C(CC1CC2CCC1C2)NCc1cccs1 (configuration not stated)	4.2	5.2%[46.1 µM]	15.8µM*	22.6%[38.3 µM]	7.9%	-0.7
CC(=O)Nc1ccc(OS(=O)(=O)c2ccc([N+](=O)[O-])cc2)cc1	x	-26.0%	x	13.1%	25.1µM*	x
COc1ccc(/C(C)=N/N=C2/NC(=O)CC(C(=O)O)S2)cc1 (configuration not stated)	u	13.0%	-15.8%	1.5%	-2.6%	-0.7
COc1ccc2c(c1)c1c3n2CCN(C)C3=NCC1	32.9	4.7%[46.1 µM]	-19.1%	-6.1%[38.3 µM]	3.3%	-10.0
O=C(c1ccc(Br)s1)N1CCN(C/C=C/c2ccccc2)CC1	-3.3	-9.5%[46.1 µM]	-24.2%	58.5%[38.3 µM]	17.8µM*	-0.9
CN(C)c1ccc(N=Cc2nc(-c3ccccc3)oc2OC(=O)c2ccccc2)cc1	27.1	-5.3%	-12.7%	-15.5%	-11.0%	x
COCCNC(=O)CCSCc1ccccc1F	23.3	-8.8%[46.1 µM]	25.1µM*	19.9%[38.3 µM]	-1.4%	12.6
Cc1c(NC(=O)c2cc(-c3cccs3)on2)c(=O)n(-c2ccccc2)n1C	u	-23.9%[46.1 µM]	-6.6%	-15.7%[38.3 µM]	31.6µM*	u
Cc1ccc(C(=O)N2CCCC2)cc1Br	-4.1	9.2%[46.1 µM]	20µM*	1.4%[38.3 µM]	11.6%	1.1
Cc1cc(OCC(=O)Nc2cc(-c3nn4c(C)nnc4s3)ccc2C)ccc1Cl	-27.1	u	-22.9%	28.2µM*	-2.7%	0.8
Cc1c(C(=O)NCCc2ccccc2)oc2ccc(S(=O)(=O)N3CCC4(CC3)OCCO4)cc12	91.1	-23.3%[46.1 µM]	-9.7%	-0.1%[38.3 µM]	u	6.3
COc1ccc(NC(=O)CN2CCN(S(=O)(=O)c3ccc(Cl)cc3)CC2)cc1Cl	8.2	-27.3%[46.1 µM]	-17.3%	2.9%[38.3 µM]	3.6%	-0.2
O=C(Nc1ccc2oc(-c3cccc4c(Br)cccc34)nc2c1)c1ccc(Br)cc1	x	x	x	x	x	-1.0
O=C(CCSCc1cccc(Cl)c1)NCCc1ccccc1	29.2	-10.4%[46.1 µM]	8.91µM*	7.2%	u	9.6
CN(C(=O)c1ccccc1Cl)C1CCCCC1	u	-13.2%[46.1 µM]	28.2µM*	31.2%[38.3 µM]	1.3%	15.5
O=C(/C=C/Nc1ccc(Cc2ccc(N/C=C/C(=O)C(F)(F)F)cc2)cc1)C(F)(F)F	-85.5*	4.1%[46.1 µM]	-17.1%	0.3%	-4.1%	4.8
c1ccc2nc(-c3nc4ccccc4o3)ccc2c1	-106.5*	-26.0%[46.1 µM]	u	33.4%[38.3 µM]	u	6.5
COC(=O)c1ccccc1NC(=O)c1sc(=S)n(C)c1N	u	9.3%[46.1 µM]	22.4µM*	8.6%[38.3 µM]	20µM*	-9.0
NNc1nc(-c2ccccc2Cl)nc2sc3c(c12)CCCC3	-0.5	-7.4%	12.6µM*	4.5%	u	x
